# Test results published in ChEMBL document CHEMBL4513216, “Probing the Open Global Health Chemical Diversity Library for Multistage-Active Starting Points for Next-Generation Antimalarials” (ACS Infect Dis, 2020).
# In all, about 69,000 compounds went through this assay and about 8,600 (12%) showed an effect of 50% or more. Only a selection was taken, and strong results are over-represented in it overall.
# Tested on: Plasmodium berghei
# Experiment: Screen against P. berghei liver stage (PbLuc), transformed with Luciferase, at 10uM
# Format: functional, HepG2
# Details: tested at 10 uM
row,SMILES,INHIBITION [%]
1,CN(C)C(=O)N1CC2(CCOCC2)c2cc(NC(=O)CCO)ccc21,45.2
2,NC(=O)C1CCN(C(=O)c2ccn(-c3ccc(F)cc3)n2)C1 (stereo not drawn),16.1
3,CCOc1c(CNCCCn2ccnc2)cc(Cl)cc1OC,-9.2
4,CN(C)CCOCC1CN(Cc2ccsc2)Cc2nnn(C)c21 (stereo not drawn),38.2
5,CCc1nc(N2CCOCC2)ncc1C(=O)NC(c1cccs1)C(C)C (stereo not drawn),29.5
6,O=c1[nH]c2c(-c3ccccn3)nsc2c(=O)n1CC1CC1,7.3
7,CCC(=O)Nc1ccc2c(c1)C1(CCOCC1)CN2CCF,10.4
8,Cc1cnc(CCNC(Cc2ccncc2)C(F)(F)F)s1 (stereo not drawn),11.7
9,Cc1c(C(C)NC(=O)Nc2ccc(F)c(F)c2)cnn1C (stereo not drawn),6.26
10,OCC1CCCN1c1cc(NCc2ccccn2)ncn1 (stereo not drawn),-41.6
11,CCO[C@H]1C[C@@H](O)C12CCN(C1CCN(c3ccccc3C)CC1)CC2,69.4
12,CC(=O)Cn1nc(-c2ccccc2F)ccc1=O,64.2
13,Cc1ccc(C2(CN(C)Cc3sccc3C)CCNCC2)nc1,6.66
14,O=C(c1cnccn1)N1CCN2C[C@H](Oc3cccnc3)C[C@H]2C1,15.6
15,CCOc1ccccc1C(CC(=O)Nc1ccncc1)NC(C)=O (stereo not drawn),26.9
16,O=C(O)c1nc(SCc2ccccc2)ncc1Br,32.4
17,Cc1ccc(N2CCCC(c3[nH]ncc3-c3ccccc3)C2)nn1 (stereo not drawn),56.2
18,CN(C)CC(=O)N1CCc2sc(C(=O)N3CCOCC3)cc21,43
19,O=C(c1cc(C2CCCC2)no1)N1CCCCC1,-12.5
20,c1cc2c(cc1CN1CC[C@H]3[C@H]1CCN3CC1CC1)OCO2,6.27
21,Cc1cnn(C2CCCN(C(=O)CCCOc3ccccc3F)C2)c1 (stereo not drawn),-27.8
22,CN(Cc1cscn1)C1CCCN(c2cccnn2)C1 (stereo not drawn),15.5
23,Cc1ccc(NC2CCN(C(=O)c3ccc4c(c3)CCC4)CC2)nn1,18.2
24,Cc1ccc2c(n1)N(CC1CC1)CCN(Cc1cnn(C)c1)C2,55.4
25,Cn1ccnc1CN1CCC2(CC1)CN(c1ccccn1)CCO2,91.9
26,Cc1nc(CN(C)C2CCN(Cc3nnc(C4CC4)o3)C2)no1 (stereo not drawn),-55.4
27,C[C@@H](O)[C@H](NC(=O)c1csc2nc(-c3ccccc3F)cn12)C(N)=O,76.9

row,SMILES,INHIBITION [%]
1,O=C(CCc1nc2cccnc2[nH]1)Nc1ccc2c(c1)NC(=O)CO2,14.8
2,O=C(O)CC1COCCN1Cc1ccccc1OCCc1ccccc1 (stereo not drawn),1.95
3,Cc1ccc(C(=O)NC2CCN(S(C)(=O)=O)CC2)c(=O)[nH]1,47.7
4,COCCN(Cc1ccc(F)cc1Cl)C(=O)c1cc(C)n[nH]1,32.5
5,COCCCN(Cc1ccccn1)S(=O)(=O)Cc1ccccc1,46.1
6,Cc1cc(S(C)(=O)=O)c(C)c(S(=O)(=O)NC2CCCC2)c1,-1.28
7,COc1ncc(CN2CCC3(CCNC(=O)CC3)CC2)cn1,39.5
8,COCCn1c(-c2cccc(OC)c2)cnc1NC(=O)NCC(C)C,25.1
9,O=C(c1cccnc1N1CCCCC1)N1CCCC(n2cccn2)C1 (stereo not drawn),-11.9
10,O=C(CCC1CCN(C2CSCCSC2)CC1)NCC1CCCO1 (stereo not drawn),34.9
11,COc1ccc(CNc2c(C)cnc3c2c(=O)n(C)c(=O)n3C)cc1,9.79
12,Cc1ncsc1CN1C[C@H](OCC(C)C)[C@H]2OCCC[C@H]21,-37.9
13,COC(=O)N1CCCC(C(=O)NCCc2c[nH]c3cc(C)ccc23)C1 (stereo not drawn),47.9
14,CC(=O)N1CCCC(C(=O)NCCOc2cc(C)cc(C)c2)C1 (stereo not drawn),-33.7
15,CN1CCN(C2CCN(C(=O)CCC3CCCC3)CC2)CC1,29.8
16,Cc1nc(C)n(CC2CCCN(CC(=O)Nc3nnc(C)s3)C2)n1 (stereo not drawn),33.25
17,O=C(COC[C@H]1CC[C@H]2[C@H](CCN2c2ccccn2)O1)N1CCCC1,-37.4
18,Cc1noc(C)c1-c1ccc(C2CCCN2C(=O)c2cnn(C)c2)nc1 (stereo not drawn),-32.2
19,Cc1cc(CN2C[C@@H]3COC[C@H](C(=O)N4CCCCO4)[C@@H]3C2)oc1C,45.1
20,O=C(COC[C@@H]1CC[C@H]2[C@H](CCN2Cc2ccco2)O1)N1CCCC1,-54.9
21,CCCn1nccc1NC(=O)CN1CCCC1Cn1nc(C)nc1C (stereo not drawn),-101
22,O=C(c1cc(F)cc2[nH]cnc12)N1CCCC1Cn1cccn1 (stereo not drawn),39.7
23,COCc1cc(CNC(=O)c2cc(NC(C)=O)ccc2Cl)n[nH]1,40.6
24,Cn1ncc(NC(=O)Cn2ccc(-c3ccc(F)cc3)n2)n1,52.2
25,O=C([C@H]1C[C@H]2OCC[C@H]2N(C(=O)C2CCOCC2)C1)N1CCCCO1,28.3
26,CC(C)c1noc(CCC(=O)NC(C)c2nnc3n2CCC3)n1 (stereo not drawn),20.6
